# Reference: PubChem BioAssay (NCATS)
# Unmarked numbers belong to inactive results. Active and inactive are the calls of the source. Calls follow the shape of the dose curve; as a rule, active = well fitted curve in the direction sought with a large enough effect; inconclusive = small, poorly fitted or top-dose-only effect, or effect the other way, or another doubt; inactive = no such curve, though single readings can be large or run the other way.
# Biological target: Beta-2 adrenergic receptor (Homo sapiens) (UniProt P07550)
# Assay: qHTS validation assay of beta-arrestin-biased ligands of beta2-adrenergic receptor (AID 485366); also: 0% is about no effect
# Conditions: cell-based beta-arrestin recruitment to ADRB2, qHTS; series mostly up to 46.1 µM; activation: at the top concentration
# Source text: NIH Molecular Libraries Probe Production Network [MLPCN]
# NIH Chemical Genomics Center [NCGC]
# PI: Bryan Roth and Bob Lefkowitz
# The concept of biased agonism is an emerging concept of molecular pharmacology which proposes that seven transmembrane receptors (7TMRs) or G protein-coupled receptors (GPCRs), exist in multiple signaling conformations and complexes and that ligands (either agonists or antagonists) can induce signaling biased responses for distinct signal transduction cascades.
# Furthermore, accumulating evidence over the last decade has drawn attention to a novel function of beta-arrestins as signal transducers that scaffold various signaling molecules upon activation of 7TMRs. […] This beta-arrestin-biased signaling presumably leads to distinct physiological outcomes from those by G protein activation.
# Additionally, the active receptor conformations which […] on this beta-arrestin signaling are likely different from those activating G protein signaling
# The goal of this screening project will be to discover and optimize novel beta-arrestin-biased ligands for beta2-AR signaling. A luminescent cell-based assay for beta2-AR-mediated agonism, known as the Tango assay, has been validated in which ligand binding of a recombinant beta2-AR and subsequent recruitment of a recombinant beta-arrestin lead to the release of the transcriptional activator tTA, which upregulates transcription of a tTA-responsive luciferase gene. […] Compounds were screened as a concentration-titration series that ranged from 46 microM to 0.6 nM.
# NCGC Assay Protocol Summary:
# Tango cells were dispensed into white, solid, tissue-culture-treated 1536-well plates at 1500 cells/well in DMEM, containing 1% fetal bovine serum (FBS). Then, 23 nL of compounds or DMSO were delivered to each well using a pin tool. Plates were incubated at 37 degrees C, 5% CO2 for 18 hr. Then 2.5 uL luminescent substrate mix (in-house prepared: 150 mM Tris-Cl, pH 7.6, 3 mM MgCl2, 1% Triton X-100, 5 mM DTT, 0.5 mM CoA, 0.15 mM ATP, 0.44 mM D-luciferin, final concentrations) was added to each well. Plates were then incubated for 15 minutes at room temperature, and subsequently measured on a ViewLux plate reader for luminescent signal using a clear filter with a 10 second exposure and 2x binning. The %Activity was determined from the corrected luminescence values.
# Concentration-response curves were fitted to the signals arising from the resulting luminescence. The concentration-effect curves were then classified based on curve quality (r2), response magnitude and degree of measured activity, and compounds were subsequently categorized based on their curve class.
# Keywords: biased agonism, beta2-AR, beta-arrestin, GPCR, 7TMR, Tango, luminescence, MLSMR, MLPCN, NIH Roadmap, qHTS, NCGC
# Chain of Beta-2 adrenergic receptor (Homo sapiens) (P07550 whole entry, looked up): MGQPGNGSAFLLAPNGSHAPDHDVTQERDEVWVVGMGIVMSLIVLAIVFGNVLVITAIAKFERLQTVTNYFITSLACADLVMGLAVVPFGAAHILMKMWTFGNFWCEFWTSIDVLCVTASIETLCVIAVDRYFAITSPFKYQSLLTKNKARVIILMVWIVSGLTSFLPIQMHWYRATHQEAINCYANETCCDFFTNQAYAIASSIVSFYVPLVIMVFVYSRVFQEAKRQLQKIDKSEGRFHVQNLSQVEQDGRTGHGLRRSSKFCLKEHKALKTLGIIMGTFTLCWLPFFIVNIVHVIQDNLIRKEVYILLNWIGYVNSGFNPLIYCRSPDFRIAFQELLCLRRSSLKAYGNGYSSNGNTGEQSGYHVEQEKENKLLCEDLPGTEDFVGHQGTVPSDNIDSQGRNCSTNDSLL
SMILES,activation,outcome
O=C1C(SCCO)=C(SCCO)C(=O)c2ccccc21,-0.152%,
CC(COc1ccc(/C=C/c2ccccc2)cc1)[N+](C)(C)C (stereo not given),-0.26%,
CN1[C@@H](CC(=O)c2ccccc2)CCC[C@H]1C[C@H](O)c1ccccc1,2.67%,
C[N+](C)(C)CCOP(=O)(O)OP(=O)([O-])OC[C@H]1O[C@@H](n2ccc(N)nc2=O)[C@H](O)[C@@H]1O,-0.268%,
CC[C@@H](C)[C@H]1O[C@]2(CC[C@H]1C)C[C@@H]1C[C@@H](CC=C(C)[C@@H](O[C@H]3C[C@H](OC)[C@@H](O[C@H]4C[C@H](OC)[C@@H](O)[C@H](C)O4)[C@H](C)O3)[C@@H](C)C=CC=C3CO[C@@H]4[C@H](O)C(C)=C[C@@H](C(=O)O1)[C@]34O)O2,-0.0513%,
Nc1ncnc2c1ncn2[C@@H]1O[C@H](COP(=O)(O)OP(=O)(O)OP(=O)(O)OP(=O)(O)OC[C@@H]2O[C@H](n3cnc4c(N)ncnc43)[C@@H](O)[C@H]2O)[C@@H](O)[C@H]1O,-0.0883%,
CCCCCCCC/C=C\CCCCCCCC(=O)NCCO,-0.102%,
CCCCC/C=C\CC(O)/C=C/c1cccc(CC(O)CCCCO)n1 (stereo not given),0.0855%,
CN(C)c1nc(N)c(C(=O)N=C(N)N)nc1Cl,0.622%,
COc1cc2c(CCNC(C)=O)c[nH]c2cc1Cl,2.93%,
Nc1nc(Cl)nc2c1ncn2[C@@H]1O[C@H](COP(=O)(O)OP(=O)(O)OP(=O)(O)O)[C@@H](O)[C@H]1O,0.13%,
O=C1/C(=C/c2ccsc2)CC/C1=C\c1cccs1,-0.524%,
Cc1ccc(O)c(N=Nc2ccccc2)n1,0.0876%,
C=C[C@@H]1CN2CC[C@@H]1C[C@H]2[C@H](O)c1ccnc2ccc(OC)cc12,0.71%,
CN1CCc2cccc3c2C1Cc1ccc(O)c(O)c1-3 (stereo not given),0.0367%,
CC(=O)SCC[N+](C)(C)C,-0.399%,
CCCN(CC1CC1)c1nc(C)nc(Nc2c(Cl)cc(Cl)cc2Cl)c1Cl,-0.184%,
NC(=S)NCCC[C@H](N)C(=O)O,-0.0725%,
Oc1cc2c(cc1O)CN(C(=S)NCCc1ccc(Cl)cc1)CCC2,-0.642%,
O=C(O)CC1CC(c2ccccc2)=NO1 (stereo not given),1.23%,

SMILES,activation,outcome
OC[C@H]1O[C@@H](n2cnc3c(NC4CCCCC4)ncnc32)[C@H](O)[C@@H]1O,2.07%,
O=C1O/C(=C/Br)CCC1c1cccc2ccccc12 (stereo not given),-0.0487%,
C[C@@H](CN1CCC(Cc2ccccc2)CC1)[C@@H](O)c1ccc(O)cc1,3.06%,
CN1CCc2cc(O)c(O)cc2C(c2ccccc2)C1 (stereo not given),0.212%,
CNc1ncnc2c1ncn2[C@@H]1O[C@H](CO)[C@@H](O)[C@H]1O,-0.699%,
Nc1nc(Cl)nc2c1ncn2[C@@H]1O[C@H](CO)[C@@H](O)[C@H]1O,0.0775%,
O=C1NC(=O)/C(=C/c2ccc(-c3ccc(F)cc3O)o2)S1,5.06%,
c1cnc2c(c1)ccc1cccnc12,0.149%,
N=C(N)SCCc1ccc(CCSC(=N)N)cc1,4.19%,
Cn1ncc(S(=O)(=O)Cc2ccccc2)c(Br)c1=O,0.0184%,
N[C@@H](CC(=O)O)C(=O)O,-0.743%,
O=C(c1cc(O)c(O)c([N+](=O)[O-])c1)c1ccccc1F,-0.316%,
O=C(O)[C@@H]1C[C@@H](C(=O)O)N1,0.0397%,
O=[N+]([O-])c1ccc2c(c1)S(=O)(=O)C=C2,0.0584%,
O=c1[nH]c2cc(C(F)(F)F)ccc2n1-c1cc(C(F)(F)F)ccc1O,-0.518%,
NCCSSCCN,-0.401%,
C[N+]1(C)C2CC(OC(=O)[C@H](CO)c3ccccc3)CC1C1OC12 (stereo not given in full),,inactive
NC(=O)C1=CN(C2OC(COP(=O)(O)OP(=O)(O)OC[C@H]3O[C@@H](n4cnc5c(N)ncnc54)[C@H](OP(=O)(O)O)[C@@H]3O)C(O)C2O)C=CC1 (stereo not given in full),1.38%,
S=C(S)OC1CC2CC1C1CCCC21 (stereo not given),0.0265%,
CC(=O)/C=C1\C(=O)N(C)c2ccccc21,-0.52%,
